The record followed here is the supplement of paper PMC3616981.

± gives the standard deviation of the averaged measurements.

Compound in assay [1]: CC(C)c1cccc(C(C)C)c1N1C(=O)c2ccc(O)cc2C1=O
Description: BioMAP readout fold decrease vs vehicle (vehicle/treated); higher = stronger decrease of the readout vs vehicle (values <1 mean increase). As for the experimental part:
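BioSeek BioMAP human primary cell (co-)culture systems (3C, 4H, LPS, SAg, BE3C, CASM3C, hDFCGF, KF3CT) treated with 5HPP-33 at 1.48, 4.44, 13.3 and 40 µM. Read-outs are protein levels by ELISA, proliferation and SRB total protein. Duplicate rows per assay are averaged as replicates. Tested in ToxCast Phase II for this study; exposure time not stated.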

Compound in assay [2]: CC(C)c1cccc(C(C)C)c1N1C(=O)c2ccc(O)cc2C1=O
The assay can be described thus: reporter fold induction vs vehicle; higher = higher reporter activity. In outline:
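Multiplexed cellular biosensor reporter system with cis response-element and trans nuclear-receptor transcription factor reporter constructs (48 cis, 25 trans) and homogeneous detection, tested in ToxCast Phase II at 8 concentrations (0.091–200 µM). Reporter activity is given as fold induction relative to vehicle control. Replicates were averaged where present.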
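Wherever BioMAP readout fold decrease vs vehicle (vehicle/treated) is given: Co-cultures of keratinocytes, bronchial epithelial and smooth muscle cells, fibroblasts, HUVECs and PBMCs under stimuli like LPS, TNF-α, IFN-γ, IL-1β, TGF-β or EGF, SRB reflecting cytotoxicity.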

For 3C_uPAR, the “BioMAP readout fold decrease” value in assay [1] (1.48 µM) was 1.13 ± 0.03; in assay [1] (4.44 µM), 1.15 ± 0.053; in assay [1] (13.3 µM) it was 1.43 ± 0.1; in assay [1] (40 µM), 2.6 ± 0.15.

Turning to CASM3C_MCSF, the “BioMAP readout fold decrease” value was found to be 1.06 ± 0.033 in assay [1] (1.48 µM), 1.14 ± 0.044 in assay [1] (4.44 µM), 1.03 ± 0.035 in assay [1] (13.3 µM) and 2.01 ± 0.034 in assay [1] (40 µM).

In the case of NURR1_TRANS, the reporter fold induction came out at 1.09 in assay [2] (0.091 µM); 1.26 in assay [2] (0.274 µM); 1.01 in assay [2] (0.823 µM); 1.05 in assay [2] (2.469 µM); 1.08 in assay [2] (7.407 µM); 0.976 in assay [2] (22.22 µM). Further, the reporter fold induction in assay [2] (66.67 µM) turned out to be 0.934; in assay [2] (200 µM), 1.2.

On to BE3C_uPA, for which the “BioMAP readout fold decrease” value in assay [1] (1.48 µM) came to 1.07 ± 0.019; in assay [1] (4.44 µM) it was 1.017 ± 0.0048; in assay [1] (13.3 µM), 1.027 ± 0.0098; in assay [1] (40 µM), 1.15 ± 0.042.

As to BE3C_MIG, the “BioMAP readout fold decrease” value in assay [1] (1.48 µM) was 0.992 ± 0.016; in assay [1] (4.44 µM), 1 ± 0.021; in assay [1] (13.3 µM), 1.036 ± 0.0018; in assay [1] (40 µM), 1.36 ± 0.19.

For hDFCGF_IP10, the “BioMAP readout fold decrease” value was 1.1 ± 0.1 in assay [1] (1.48 µM), 1.073 ± 0.0033 in assay [1] (4.44 µM), 1.33 ± 0.037 in assay [1] (13.3 µM) and 5.47 ± 0.25 in assay [1] (40 µM).

On to FXR_TRANS, for which the reporter fold induction in assay [2] (0.091 µM) was determined as 1.17; in assay [2] (0.274 µM), 1.15; in assay [2] (0.823 µM), 1.19; in assay [2] (2.469 µM), 1.17; in assay [2] (7.407 µM), 1.09; in assay [2] (22.22 µM) it was 1.46. Further, the reporter fold induction turned out to be 1.82 in assay [2] (66.67 µM) and 1.92 in assay [2] (200 µM).

Regarding ISRE_CIS, the reporter fold induction was 1.23 in assay [2] (0.091 µM); 0.874 in assay [2] (0.274 µM); 1.04 in assay [2] (0.823 µM); 0.962 in assay [2] (2.469 µM); 0.9 in assay [2] (7.407 µM); 0.883 in assay [2] (22.22 µM). For the same target, the reporter fold induction is 0.605 in assay [2] (66.67 µM) and 0.362 in assay [2] (200 µM).

3C_Proliferation: the “BioMAP readout fold decrease” value in assay [1] (1.48 µM) amounted to 1.29 ± 0.074; in assay [1] (4.44 µM), 3.56 ± 0.043; in assay [1] (13.3 µM) it was 6.1 ± 0.28; in assay [1] (40 µM) it was 7.03 ± 0.41.

Turning to KF3CT_TGFb1, the “BioMAP readout fold decrease” value amounted to 1.03 ± 0.011 in assay [1] (1.48 µM), 1.044 ± 0.0031 in assay [1] (4.44 µM), 1.11 ± 0.021 in assay [1] (13.3 µM) and 2.33 ± 0.15 in assay [1] (40 µM).

Take hDFCGF_MCSF: the “BioMAP readout fold decrease” value in assay [1] (1.48 µM) was determined as 1.03 ± 0.01; in assay [1] (4.44 µM), 0.98 ± 0.05; in assay [1] (13.3 µM) it was 1.21 ± 0.024; in assay [1] (40 µM), 2.01 ± 0.16.

Regarding LPS_CD40, the “BioMAP readout fold decrease” value in assay [1] (1.48 µM) is 1.33 ± 0.17; in assay [1] (4.44 µM) it was 1.67 ± 0.1; in assay [1] (13.3 µM), 2.699 ± 0.02; in assay [1] (40 µM) it was 4.12 ± 0.32.

With 4H_uPAR, the “BioMAP readout fold decrease” value in assay [1] (1.48 µM) turned out to be 1.2 ± 0.045; in assay [1] (4.44 µM) it was 1.3 ± 0.038; in assay [1] (13.3 µM), 1.361 ± 0.0024; in assay [1] (40 µM), 2.33 ± 0.26.

KF3CT_TIMP2: the “BioMAP readout fold decrease” value in assay [1] (1.48 µM) turned out to be 1 ± 0.025; in assay [1] (4.44 µM) it was 0.978 ± 0.038; in assay [1] (13.3 µM) it was 1.08 ± 0.075; in assay [1] (40 µM) it was 2.5 ± 0.22.

As for BE3C_tPA, the “BioMAP readout fold decrease” value in assay [1] (1.48 µM) is 0.995 ± 0.012; in assay [1] (4.44 µM) it was 0.805 ± 0.042; in assay [1] (13.3 µM), 1.1 ± 0.071; in assay [1] (40 µM), 1.59 ± 0.073.

hDFCGF_IL8: the “BioMAP readout fold decrease” value worked out at 1.03 ± 0.018 in assay [1] (1.48 µM), 0.964 ± 0.017 in assay [1] (4.44 µM), 0.8858 ± 0.0045 in assay [1] (13.3 µM) and 0.9866 ± 0.0065 in assay [1] (40 µM).

For CASM3C_IL8, the “BioMAP readout fold decrease” value in assay [1] (1.48 µM) was determined as 1.02 ± 0.02; in assay [1] (4.44 µM), 1.074 ± 0.0085; in assay [1] (13.3 µM), 0.938 ± 0.016; in assay [1] (40 µM), 0.872 ± 0.025.

For SAg_SRB, the “BioMAP readout fold decrease” value in assay [1] (1.48 µM) stood at 0.9638 ± 0.0049; in assay [1] (4.44 µM), 1.1 ± 0.021; in assay [1] (13.3 µM), 1.299 ± 0.011; in assay [1] (40 µM), 1.9 ± 0.097.

As to BE3C_IP10, the “BioMAP readout fold decrease” value in assay [1] (1.48 µM) amounted to 1.1 ± 0.12; in assay [1] (4.44 µM), 1.15 ± 0.0028; in assay [1] (13.3 µM), 1.65 ± 0.029; in assay [1] (40 µM) it was 3.38 ± 0.11.

BE3C_PAI1: the “BioMAP readout fold decrease” value is 1.18 ± 0.056 in assay [1] (1.48 µM), 1.236 ± 0.012 in assay [1] (4.44 µM), 1.5 ± 0.03 in assay [1] (13.3 µM) and 1.91 ± 0.13 in assay [1] (40 µM).
